The source of these data is PubChem BioAssay (Tox21).

Results filed as inconclusive are left out. Activity calls are given as the source filed them. Unless noted, calls come from the whole dose curve.

Experiment [1] in a line: Nuclear factor erythroid 2-related factor 2/antioxidant responsive element (Nrf2/ARE) small molecule agonists: luciferase reporter gene qHTS assay in human keratinocytes (AID 1919969). Note: nearly all actives have a fitted effect of over 35% in size. Background: A reporter such as luciferase makes a cellular process visible.
In experiment [2] the target is KiSS-1 receptor (Homo sapiens) (UniProt Q969F8). The experiment is described as follows: Human kisspeptin (KISS1R) small molecule agonists, calcium flux assay in KISS1R-HEK293 cells (AID 1920064; active = well fitted activation curve with a large enough effect in the repeat runs). A digest of the protocol: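 Kinetic calcium assay, 1 s sampling over 3 min at Ex/Em 480/540, in HEK293 cells engineered with human KISS1R; compounds delivered in DMSO after 1 h dye loading.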
Sequence of KiSS-1 receptor (Homo sapiens) (Q969F8 whole entry, looked up): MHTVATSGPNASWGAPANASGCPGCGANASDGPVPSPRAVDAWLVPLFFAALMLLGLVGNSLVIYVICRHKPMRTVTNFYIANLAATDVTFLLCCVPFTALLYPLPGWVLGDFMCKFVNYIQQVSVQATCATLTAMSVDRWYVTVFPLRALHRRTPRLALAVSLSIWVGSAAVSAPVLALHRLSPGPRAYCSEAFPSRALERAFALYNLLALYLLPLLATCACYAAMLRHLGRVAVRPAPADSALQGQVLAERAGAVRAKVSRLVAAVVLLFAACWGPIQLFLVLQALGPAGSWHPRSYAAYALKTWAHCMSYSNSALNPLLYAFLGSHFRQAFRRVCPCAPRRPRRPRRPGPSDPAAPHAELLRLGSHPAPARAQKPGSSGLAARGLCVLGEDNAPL
(Calcium flux is commonly read through the fluorescence of an indicator in the cells.)

Experiment [3] can be described thus: G protein-coupled receptor (GPCR) small molecule agonists, calcium flux assay: HEK293 wild type cell line counter screen (AID 1920065). A digest of the protocol:
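Calcium-sensitive dye, loaded 1 h at 37 C into cells cultured 18 h, reports compound-evoked calcium release as fluorescence (Ex/Em 480/540), measured over 3 min. Agonist mode; 15-point titrations, triplicate.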

Experiment [4] is described as follows: p53 small molecule agonists, cell-based qHTS assay with rat liver microsomes (AID 1963578). The method, boiled down: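 Each plate received p53RE-bla cells, then compound, then rat liver microsomes and NADPH (both 0.5 mg/mL final). Plates were held 16 h at 37 C, and beta-lactamase activity was detected with LiveBLAzer over 2 h.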
Background: Quantitative high-throughput screening tests each substance at several concentrations.

Experiment [5] in a line: p53 small molecule agonists, cell-based qHTS assay with human liver microsomes: qHTS cell viability counter screen (AID 1963579). Note: nearly all actives have a fitted effect of over 45% in size. A digest of the protocol: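 Tox21 library compounds, delivered from DMSO stocks, were tested on p53RE-bla cells together with 0.5 mg/mL human liver microsomes and 0.5 mg/mL NADPH (final) over 16 h at 37 C; CellTiter-Glo luminescence served as the cytotoxicity measure.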

A short description of experiment [6]: p53 small molecule agonists, cell-based qHTS assay with rat liver microsomes: qHTS cell viability counter screen (AID 1963580). Note: nearly all actives have a fitted effect of over 45% in size. The method, boiled down: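 In HCT-116 cells carrying a p53 response element-bla reporter, compounds were metabolically activated in situ by rat liver microsomes with NADPH over 16 h. Cell ATP content then served as the cytotoxicity measure.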

Experiment [7] is described as follows: p53 small molecule agonists, cell-based qHTS assay (AID 1963582; active = well fitted activation curve with a large enough effect in the signal ratio in the repeat runs, not every such curve was filed as active; the % refers to the signal ratio). A digest of the protocol:
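In this cell-based concentration-response screen, a p53 response element drives beta-lactamase; cells received DMSO-borne compounds after 5 h culture and were incubated a further 16 h before FRET substrate development.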

Experiment [8] concerns the target 5-hydroxytryptamine receptor 2A (Homo sapiens) (UniProt P28223). The experiment is described as follows: 5-hydroxytryptamine receptor 2A (HTR2A) small molecule agonists, cell-based qHTS assay (AID 1963587). Note: nearly all actives have a fitted effect of over 30% in size. A digest of the protocol:
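HTR2A-CHO cells, plated 18 h at 37 C/5% CO2, dye-loaded 1 h at 37 C; compounds in DMSO added by pin tool (agonist mode). Intracellular calcium flux read as kinetic fluorescence on FDSS over 2 min at 1 s intervals.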

Experiment [9] concerns the target Muscarinic acetylcholine receptor M1 (Homo sapiens) (UniProt P11229). The experiment is described as follows: Cholinergic receptor muscarinic 1 (CHRM1) small molecule antagonists, cell-based qHTS assay (AID 1963588). Note: nearly all actives have a fitted effect of over 40% in size. Note: potency is the fitted concentration of half-maximal effect. A digest of the protocol:
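CHRM1-CHO calcium-flux assay, antagonist mode. Cells were seeded 18 h, dye-loaded 1 h at 37 C and given compound for 5 min at RT, then acetylcholine was added at 50nM. FDSS fluorescence was read 3 min; 15 concentrations, three runs.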

Experiment [10] has the same target. The experiment can be described thus: Cholinergic receptor muscarinic 1 (CHRM1) small molecule agonists, cell-based qHTS assay (AID 1963589). Note: nearly all actives have a fitted effect of over 35% in size. The method, boiled down:
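Measures agonist-induced intracellular calcium rise. Stable human CHRM1 CHO line, 1 h dye load at 37 C, compounds from DMSO, kinetic fluorescence read.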

Experiment [11] in a line: cAMP Responsive Elements (CRE) small molecule agonists, cell-based qHTS assay (AID 1963590). The method, boiled down: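 A CRE-responsive beta-lactamase reporter in HEK 293T cells was used. Treatment ran 3 h at 37 C; detection used LiveBLAzer B/G FRET substrate for 2 h at room temperature.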
The nature of experiment [12]: cAMP Responsive Elements (CRE) small molecule antagonists, cell-based qHTS assay (AID 1963591; active = well fitted inhibition curve with a large enough effect in the signal ratio in the repeat runs, not every such curve was filed as active; the % refers to the signal ratio). The method, boiled down:
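HEK293T cells carrying a CRE-driven beta-lactamase reporter receive compound and NKH477 (0.25 uM final) for 3 h. Fluorescence from LiveBLAzer B/G FRET substrate is read after 2 h at room temperature.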

For experiment [13], the target named is Beta-2 adrenergic receptor (Homo sapiens) (UniProt P07550). The experiment can be described thus: Adrenergic beta2 receptor (ADRB2) small molecule antagonists, cell-based qHTS assay (AID 1963592). Note: nearly all actives have a fitted effect of over 50% in size. Note: potency is the fitted concentration of half-maximal effect. The method, boiled down:
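Cells (CHO, stable ADRB2 overexpression) incubated 18-20hr at 37C; compounds added from DMSO; agonist mix (1nM isoproterenol, 100uM IBMX, 25uM Ro-20-1724) added; 0.5hr RT; d2-cAMP and anti-cAMP-cryptate added; 1hr RT; 665/615 nm read.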

The target of experiment [14] is D(2) dopamine receptor (Homo sapiens) (UniProt P14416). The experiment is described as follows: Dopamine D2 receptor (DRD2) small molecule agonists, cell-based qHTS assay (AID 1963594). Note: nearly all actives have a fitted effect of over 35% in size. A digest of the protocol:
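HEK293 cells stably expressing DRD2 were cultured 24 h at 37 C, then given Ro20-1724 (0.1 mM final) and compounds for 10 min at room temperature. NKH477 (200nM) was then added for 30 min. cAMP was read by HTRF.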

Experiment [15] shares this target. The experiment is described as follows: Dopamine D2 receptor (DRD2) small molecule antagonists, cell-based qHTS assay (AID 1963595; active = well fitted inhibition curve with a large enough effect in the signal ratio in the repeat runs, with a control signal flat; the % refers to the signal ratio). The method, boiled down: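 Antagonist mode in DRD2-HEK293 cells: after compound addition with 0.1 mM Ro20-1724, cells received quinpirole (12 nM) and NKH477 (200 nM) for 30 min at room temperature; HTRF cAMP read after 1 h detection.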

The nature of experiment [16]: p53 small molecule agonists, cell-based qHTS assay with human liver microsomes (AID 1963577).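 Note: p53 response element beta-lactamase reporter cells with liver microsomes plus NADPH.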 The method, boiled down: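 Metabolically competent format: test substances, human liver microsomes and NADPH (both 0.5 mg/mL final) incubated with p53RE-bla cells 16 h at 37 C. Beta-lactamase reporter signal then quantified by fluorescence.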
The nature of experiment [17]: p53 small molecule agonists, cell-based qHTS assay: qHTS cell viability counter screen (AID 1963581). Note: nearly all actives have a fitted effect of over 45% in size. A digest of the protocol: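 Following 5 h attachment, HCT-116 p53RE-bla cells took up compound for 16 h at 37 C; the reporter was read with B/G FRET substrate (2 h RT), and viability then via CellTiter-Glo ATP luminescence.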
In experiment [18] the target is 5-hydroxytryptamine receptor 2A (Homo sapiens) (UniProt P28223). The experiment is described as follows: 5-hydroxytryptamine receptor 2A (HTR2A) small molecule antagonists, cell-based qHTS assay (AID 1963586). Note: nearly all actives have a fitted effect of over 45% in size. Note: potency is the fitted concentration of half-maximal effect. A digest of the protocol:
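Antagonist-mode intracellular calcium assay: DOI (4 nM) added after 5 min compound pre-incubation at room temperature to dye-loaded HTR2A-CHO cells. Fluorescence followed for 3 min, sampled every second.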

The target of experiment [19] is Beta-2 adrenergic receptor (Homo sapiens) (UniProt P07550). The experiment can be described thus: Adrenergic beta2 receptor (ADRB2) small molecule agonists, cell-based qHTS assay (AID 1963593).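 Note: CHO cells stably overexpressing human ADRB2.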 The method, boiled down: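 CHO cells stably over-expressing ADRB2 were plated overnight at 37C, then dosed with compounds plus a stimulation mix containing 100uM IBMX and 25uM Ro-20-1724 for 0.5hr at room temperature. cAMP was measured by HTRF competition, 1hr.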
Sequence of Beta-2 adrenergic receptor (Homo sapiens) (P07550 whole entry, looked up): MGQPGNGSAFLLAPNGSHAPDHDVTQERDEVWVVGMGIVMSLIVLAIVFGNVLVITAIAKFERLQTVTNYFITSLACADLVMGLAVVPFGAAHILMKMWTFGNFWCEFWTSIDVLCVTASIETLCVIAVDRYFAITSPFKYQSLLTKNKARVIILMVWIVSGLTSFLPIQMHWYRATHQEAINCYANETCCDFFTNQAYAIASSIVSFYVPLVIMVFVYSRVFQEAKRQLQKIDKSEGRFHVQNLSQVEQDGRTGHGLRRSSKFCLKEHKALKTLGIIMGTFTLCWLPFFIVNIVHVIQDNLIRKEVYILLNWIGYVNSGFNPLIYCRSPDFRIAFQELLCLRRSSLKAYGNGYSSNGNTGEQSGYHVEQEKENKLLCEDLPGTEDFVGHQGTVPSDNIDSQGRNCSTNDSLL

Experiment [20] addresses Gonadotropin-releasing hormone receptor (Homo sapiens) (UniProt P30968). The experiment is described as follows: Human gonadotropin-releasing hormone receptor (GnRHR) small molecule agonists, calcium flux assay in GnRHR-HEK293 cells (AID 1920063). Note: nearly all actives have a fitted effect of over 35% in size. A digest of the protocol:
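We seeded human GnRHR-expressing HEK293 cells for 18 hours, loaded them with calcium dye for an hour at 37 C, added test compounds, and recorded fluorescence intensity kinetically for three minutes.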

Sequence of D(2) dopamine receptor (Homo sapiens) (P14416 whole entry, looked up): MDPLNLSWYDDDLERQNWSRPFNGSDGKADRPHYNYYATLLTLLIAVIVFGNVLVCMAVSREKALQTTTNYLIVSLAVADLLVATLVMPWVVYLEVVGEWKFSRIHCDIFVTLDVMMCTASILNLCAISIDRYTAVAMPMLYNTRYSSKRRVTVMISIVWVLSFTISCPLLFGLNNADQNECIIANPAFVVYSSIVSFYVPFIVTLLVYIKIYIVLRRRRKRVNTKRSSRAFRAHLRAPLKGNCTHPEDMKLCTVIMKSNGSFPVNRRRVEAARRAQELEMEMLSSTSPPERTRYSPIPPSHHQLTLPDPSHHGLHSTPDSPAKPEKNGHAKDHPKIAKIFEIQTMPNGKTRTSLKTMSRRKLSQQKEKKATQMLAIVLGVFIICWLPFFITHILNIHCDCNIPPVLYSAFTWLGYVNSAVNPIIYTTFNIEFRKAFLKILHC
Sequence of Muscarinic acetylcholine receptor M1 (Homo sapiens) (P11229 whole entry, looked up): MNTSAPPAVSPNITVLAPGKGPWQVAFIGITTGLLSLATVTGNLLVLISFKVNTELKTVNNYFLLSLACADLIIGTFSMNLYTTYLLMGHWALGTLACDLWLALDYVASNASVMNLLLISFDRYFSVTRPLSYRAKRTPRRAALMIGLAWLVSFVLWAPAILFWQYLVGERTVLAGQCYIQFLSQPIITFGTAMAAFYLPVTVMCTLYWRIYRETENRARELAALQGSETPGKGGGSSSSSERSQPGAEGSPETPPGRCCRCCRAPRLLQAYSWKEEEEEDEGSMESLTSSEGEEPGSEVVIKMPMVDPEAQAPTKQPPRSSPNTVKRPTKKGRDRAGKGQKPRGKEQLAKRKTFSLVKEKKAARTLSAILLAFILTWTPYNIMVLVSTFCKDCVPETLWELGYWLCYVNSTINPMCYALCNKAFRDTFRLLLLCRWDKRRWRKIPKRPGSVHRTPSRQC
Sequence of 5-hydroxytryptamine receptor 2A (Homo sapiens) (P28223 whole entry, looked up): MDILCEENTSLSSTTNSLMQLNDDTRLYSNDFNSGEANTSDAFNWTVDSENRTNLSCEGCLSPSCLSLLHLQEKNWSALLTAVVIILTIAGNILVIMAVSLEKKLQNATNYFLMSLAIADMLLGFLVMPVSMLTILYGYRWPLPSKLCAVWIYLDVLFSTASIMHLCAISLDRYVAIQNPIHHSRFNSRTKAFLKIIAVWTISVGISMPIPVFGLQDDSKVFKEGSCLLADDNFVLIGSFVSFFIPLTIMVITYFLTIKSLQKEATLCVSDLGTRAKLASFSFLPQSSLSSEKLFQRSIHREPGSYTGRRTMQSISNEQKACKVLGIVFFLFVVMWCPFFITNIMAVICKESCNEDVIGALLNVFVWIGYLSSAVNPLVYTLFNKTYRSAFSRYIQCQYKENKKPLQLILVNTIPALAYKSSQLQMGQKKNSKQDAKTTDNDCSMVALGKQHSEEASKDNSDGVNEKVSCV
Sequence of Gonadotropin-releasing hormone receptor (Homo sapiens) (P30968 whole entry, looked up): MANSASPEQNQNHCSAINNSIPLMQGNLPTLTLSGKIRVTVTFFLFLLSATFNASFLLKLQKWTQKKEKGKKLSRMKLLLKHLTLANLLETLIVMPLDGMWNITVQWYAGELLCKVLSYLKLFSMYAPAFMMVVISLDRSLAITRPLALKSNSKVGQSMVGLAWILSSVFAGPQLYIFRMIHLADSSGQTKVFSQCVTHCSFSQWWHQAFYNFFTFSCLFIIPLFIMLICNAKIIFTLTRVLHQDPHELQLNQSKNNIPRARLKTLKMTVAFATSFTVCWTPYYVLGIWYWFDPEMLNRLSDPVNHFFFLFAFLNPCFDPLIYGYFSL

As to `Fc1ccc(C(c2ccc(F)cc2)N2CCNCC2)cc1`, the Potency entry in experiment [1], in [2], in [3], in experiment [4], in experiment [5] and in experiment [6] was “inactive” in each case. Moreover, the Potency entry in experiment [7], in experiment [8], in experiment [10], in experiment [11], in experiment [12] and in [13] was “inactive” throughout. The Potency result in experiment [14] and in experiment [15] was “inactive” each time. Besides, in experiment [9], the Potency is 2.9 µM (active).

In the case of `CCN(CC)CCCN(c1ccccc1)C1Cc2ccccc2C1`, the Potency entry in experiment [1], in [16], in experiment [4], in experiment [5], in [6] and in [17] was “inactive” each time. Moreover, the Potency entry in experiment [8], in experiment [10] and in experiment [15] was “inactive” throughout. Further, the Potency was 11.6 µM (active) in [18] and 0.106 µM (active) in [13].

For `CN(C(=O)CN(CCO)CC(=O)N(C)C(C)(C)Cc1ccccc1)C(C)(C)Cc1ccccc1`, the Potency result in experiment [1], in experiment [2], in experiment [3], in [5], in experiment [6] and in [17] was “inactive” each time. Also, the Potency result in experiment [18], in experiment [8], in [9], in experiment [10], in [12] and in experiment [13] was “inactive” in each case. The Potency result in [15] is “inactive”.

As to `CCOC(=O)[C@H](CCc1ccccc1)N[C@H]1CCc2ccccc2N(CC(=O)O)C1=O`, the Potency result in experiment [1], in experiment [2], in experiment [3], in [5], in [6] and in experiment [15] was “inactive” in each case.

Take `CCCCC=O`: the Potency entry in experiment [1], in experiment [2], in experiment [3], in experiment [5], in experiment [6] and in experiment [17] was “inactive” throughout. Besides, the Potency entry in experiment [18], in experiment [9], in experiment [10], in [11], in experiment [12] and in experiment [13] was “inactive” in each case. Further, the Potency entry in experiment [19], in [14] and in experiment [15] was “inactive” throughout.

As to `C=C1C(=C/C=C2\CCC[C@]3(C)[C@@H]([C@H](C)/C=C/[C@@H](O)C4CC4)CC[C@@H]23)C[C@@H](O)C[C@@H]1O`, the Potency result in experiment [1], in [2], in [3], in experiment [5], in experiment [6] and in experiment [17] was “inactive” throughout. In addition, the Potency entry in experiment [9], in experiment [10], in experiment [13], in experiment [14] and in experiment [15] was “inactive” each time.

Take `CC(Cc1cccc(C(F)(F)F)c1)NCCOC(=O)c1ccccc1` (stereo unspecified): the Potency entry in experiment [1], in experiment [3], in [16], in [4], in experiment [5] and in experiment [6] was “inactive” in each case. In addition, the Potency result in [7], in experiment [10], in experiment [11], in experiment [14] and in experiment [15] was “inactive” each time. The Potency was 20.5 µM (active) in experiment [18] and 29.8 µM (active) in [13].

For `CC(C)Cc1ccc(CC(=O)O)cc1`, the Potency result in experiment [20], in experiment [2], in experiment [3], in [16], in [4] and in experiment [5] was “inactive” throughout. For the same compound, the Potency result in [6], in experiment [17], in experiment [7], in experiment [18], in experiment [8] and in experiment [9] was “inactive” in each case. Further, the Potency result in experiment [10], in experiment [11], in experiment [12], in experiment [13], in [19] and in experiment [14] was “inactive” in each case. For the same compound, the Potency result in [15] is “inactive”.

With `C1CCC(C(CC2CCCCN2)C2CCCCC2)CC1` (stereo unspecified), the Potency result in experiment [1], in experiment [2], in experiment [3], in [16], in experiment [5] and in experiment [6] was “inactive” in each case. Further, the Potency result in [7] and in experiment [14] was “inactive” in each case.
